Source: PubChem (National Center for Advancing Translational Sciences (NCATS))
Hits are enriched below; roughly 2.4% of the tested compounds scored in any of these assays.
D2 antagonist: antagonizes the human D2 dopamine receptor; inhibition, % at 10 µM; P14416; 2% of 340,000 active; HEK293 TREx D2 cells, calcium flux, dopamine EC80; in the data active = inhibition above about 30%; inactive = below that, where a call was filed
Target sequence (P14416 whole entry, looked up): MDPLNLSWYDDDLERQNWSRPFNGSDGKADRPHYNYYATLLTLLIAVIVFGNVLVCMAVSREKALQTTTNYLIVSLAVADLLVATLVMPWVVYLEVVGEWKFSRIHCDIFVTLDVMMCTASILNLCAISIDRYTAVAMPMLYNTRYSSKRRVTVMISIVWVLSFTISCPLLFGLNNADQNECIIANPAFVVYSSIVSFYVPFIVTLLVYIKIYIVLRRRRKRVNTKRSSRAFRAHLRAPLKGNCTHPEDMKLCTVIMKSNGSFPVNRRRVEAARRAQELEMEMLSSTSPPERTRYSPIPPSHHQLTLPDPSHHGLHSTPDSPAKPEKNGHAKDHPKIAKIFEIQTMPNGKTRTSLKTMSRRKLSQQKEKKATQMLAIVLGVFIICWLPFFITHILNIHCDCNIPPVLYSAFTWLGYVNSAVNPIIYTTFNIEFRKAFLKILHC
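Cells plated overnight at 30 C with tetracycline; no-wash calcium dye, 30–90 min RT; 10 s baseline; compound pinned; 180 s read; EC80 dopamine added; another 180 s read.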
D2 PAM-1: positive allosteric modulators of human D2 dopamine receptor; P14416; HEK293 T-REx D2, calcium flux, EC20 dopamine potentiation; 0.34% of 340,000 active; AID 485347; potentiation, % at 10 µM;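 active = potentiation over 3 SD above the plate norm, cut at about 30% in these data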
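Cells plated with tetracycline inducer and held overnight at 30 C; calcium dye loaded 30–90 min at room temperature; baseline taken, compound added and read 180 s; EC20 dopamine then added and read 180 s.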
D2 ag-1: agonists of human D2 dopamine receptor (beta-arrestin); 0.084% of 360,000 active; activation, % (test concentration not listed); P14416; AID 624465; DiscoveRx PathHunter D2 beta-arrestin, luminescence, 90 min; 100% = 57 uM dopamine signal; in the data active = activation above about 40%; inconclusive = between about 15% and that limit
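Agonist mode: compounds alone added to overnight-plated D2 PathHunter cells for 90 min at 37 C, with 57 uM final dopamine (EC100) defining full response. Beta-arrestin recruitment detected by chemiluminescent reagent, read after 1 h at ambient temperature.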
D2 ag-2: activates the human D2 dopamine receptor | AID 485358 | activation, % at 2 µM | 0.53% of 340,000 active | HEK293 T-REx D2 cells, calcium flux agonist mode | P14416;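 active = activation over 3 SD above normal in the single-dose calcium agonist read, cut at about 30% in these data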
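HEK293 Trex D2 cells, tetracycline-induced, o/n 30 C 5% CO2; no-wash Ca dye, RT 30–90 min; 10-cycle baseline, 23 nl cpd added, kinetic Ca read 180 s; agonist hits = positive Ca response.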
D2 PAM-2: positive allosteric modulators of human D2 dopamine receptor. potentiation, % (no concentration beside the values). 0.23% of 360,000 active. AID 624464. DiscoveRx D2 beta-arrestin cells, luminescence, 90 min; 100% = 57 uM dopamine signal. P14416; in the data active = potentiation above about 50%; inconclusive = mostly about 30% to 49%
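PathHunter D2 cells, attached overnight at 37 deg C, received compound in DMSO plus dopamine at EC20 (50 nM final) for 90 min at 37 deg C. Beta-arrestin recruitment was read as luminescence after 1 h with detection reagent at ambient temperature.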
A number is an active result; 0 = inactive; ? = inconclusive; - = not tested or not shown.

SMILES | D2 antagonist | D2 PAM-1 | D2 ag-1 | D2 ag-2 | D2 PAM-2
CCOC(=O)c1c(C)oc2c1c(C=NCCO)c(O)c1ccccc12 | 0 | 0 | 0 | 0 | 0
O=C(NCC(=O)N1CCN(Cc2c(F)cccc2Cl)CC1)c1cccs1 | - | - | 0 | - | 0
O=C(N/N=C/c1cccc(Oc2ccc([N+](=O)[O-])cc2[N+](=O)[O-])c1)c1cncc(Br)c1 | 0 | 0 | 0 | 0 | 85
CC(=O)N1c2ccc(S(=O)(=O)NCC3CCC(C(=O)Nc4ccc(C)cn4)CC3)cc2CC1C (centres undefined) | 0 | 34.2 | 0 | 0 | 0
Cc1ccc(-n2c(=O)c3c4c(sc3n(Cc3ccccc3C)c2=O)CCC4)cc1C | - | 0 | - | 0 | -
COCCNc1nc2c(c(=O)n(C)c(=O)n2C)n1Cc1cccc(C)c1 | 0 | 0 | 0 | 0 | 0
Cc1ccc(-n2c(=O)c3c(C)c(C(=O)N(C)C)sc3n(CC(=O)N(C)c3ccccc3)c2=O)cc1C | - | - | - | 0 | -
O=C(CSc1ncccn1)N/N=C/c1cccc(OC2CSC2)c1 | 36 | 0 | 0 | 0 | 0
CCCCNC(=S)N(C)/N=C/c1c(F)cccc1F | 0 | 0 | 0 | 0 | 0
CCOc1ccc(CNCCN2CCCC2)cc1 | 74 | 0 | 0 | 0 | 0
Cc1c2cnn(-c3ccccc3)c(=O)c2c(C)n1CCCC(=O)Nc1cccc(F)c1 | - | 0 | - | 0 | -
COc1ccc(N2CCN(C(=O)COC(=O)c3cccc(S(=O)(=O)Nc4cccc(C)c4)c3)CC2)cc1 | 40 | 0 | 0 | 0 | 0
O=C1NC(NS(=O)(=O)c2ccccc2)(C(F)(F)F)C(=O)N1c1ccc(F)cc1 (centres undefined) | 33 | 0 | 0 | 0 | 0
C=CCSc1nc(C)c(CC=C)c(=O)[nH]1 | 0 | 35 | 0 | 0 | 0
Cc1cccc(C)c1NC(=O)C1CCCN1S(=O)(=O)c1ccc(-c2ccc(=O)[nH]n2)s1 (centres undefined) | 0 | 0 | 0 | 0 | 0
COc1ccc(Cl)cc1NC(=O)c1cc(C)nc2c1c(C)nn2-c1ccccc1 | - | 0 | - | 0 | -
COc1ccc(C2/C(=C(/O)c3ccc(S(=O)(=O)N4CCOCC4)cc3)C(=O)C(=O)N2CCN2CCOCC2)cc1 (centres undefined) | 40 | 0 | 0 | 0 | 0
COc1ccccc1NC(=O)Nc1cc(F)ccc1F | 32 | 0 | 0 | 0 | 0
Cc1cc(C)c(C#N)c(SCS(=O)Cc2ccccc2)n1 (centres undefined) | 0 | 0 | 0 | 0 | 0
CC(NC(=O)c1ccccc1F)c1nnc(SCC(=O)Nc2nccs2)n1C (centres undefined) | 0 | 41 | 0 | 0 | 0
CCOC(=O)C(NC(=O)c1ccc(OC)cc1)(Nc1cc(C)on1)C(F)(F)F (centres undefined) | 0 | 0 | 0 | 0 | 0
COc1ccccc1NS(=O)(=O)c1cccc2cccnc12 | 31 | 0 | 0 | 0 | 0
COc1ccc(-c2nc(NC(=O)c3ccco3)sc2C)cc1 | - | - | 0 | - | 0
Cc1ccc(-c2nc3c(C)cccn3c2Nc2ccccc2C)s1 | - | 0 | - | 0 | -
O=C(NC12CC3CC(CC(C3)C1)C2)C1CCCN1C(=O)NC1CCCCC1 (centres undefined) | 0 | 0 | 0 | 0 | 0
SMILES | D2 antagonist | D2 PAM-1 | D2 ag-1 | D2 ag-2 | D2 PAM-2
CC(O)(CS(=O)(=O)c1ccc(Br)cc1)c1ccccc1 (centres undefined) | 31 | 0 | 0 | 0 | 0
CCOC(=O)CCCCCN1C(=O)c2cccc3cccc(c23)C1=O | 0 | 30 | 0 | 0 | 0
Nc1ccc(C(=O)O)cc1[N+](=O)[O-] | 0 | 0 | 0 | 0 | 0
COc1ccccc1CNC(=O)C1CCN(C2=NS(=O)(=O)C(c3ccc(C)c(C)c3)=C2C)CC1 | - | 0 | - | 0 | -
N#CCC(=O)Nc1ccc(C(=O)OCC(=O)NCc2ccc3c(c2)OCO3)cc1 | 44 | 0 | 0 | 0 | 0
COc1ccc(Cl)cc1NC(=O)CSc1nnc(COc2ccccc2)n1N | 54 | 0 | 0 | 0 | 0
CC1CCN(S(=O)(=O)c2cccc(C(=O)NCC3CCCO3)c2)CC1 (centres undefined) | 0 | 0 | 0 | 0 | 0
CCCSc1ncc(Cl)c(C(=O)Nc2c(C(=O)c3ccc(C)cc3)oc3ccccc23)n1 | - | 0 | - | 0 | -
CC1=C(C(=O)N(C(C)C)C(C)C)CC(CC(=O)NCc2ccco2)C(=O)N1CCCN1CCCC1=O (centres undefined) | - | - | 0 | - | 0
O=C(Cc1ccccc1)c1c[nH]c(C(=O)O)c1 | 0 | 0 | 0 | 0 | 0
CC1CC(=O)C(C(C2=C(O)CC(C)CC2=O)c2ccccc2)=C(O)C1 (centres undefined) | - | - | 0 | - | 0
O=C(Cn1cnc2nc3c(cc2c1=O)CCCC3)Nc1ccc(F)cc1Cl | - | 0 | - | 0 | -
Cc1nc(/N=C(\N)NC(=O)N2c3ccccc3Sc3ccccc32)nc2ccccc12 | 0 | 0 | 0 | 0 | 55.0
O=c1c2c3c(sc2nc2n1CCCCC2)CCCCC3 | 57 | 0 | - | 0 | -
CC1CCN(CCCCOc2ccc(F)cc2)CC1 | 44 | 0 | 0 | 0 | 0
C=CCSc1nc(C)c(CCCC)c(=O)[nH]1 | 0 | 0 | 0 | 0 | 0
O=C(CC1SC(N2CCOCC2)=NC1=O)Nc1cc([N+](=O)[O-])ccc1Cl (centres undefined) | 54 | 0 | 0 | 0 | 0
N#CCC(=N)N1CCN(c2cccc(Cl)c2)CC1 | 63 | 0 | 0 | 0 | 0
CC1(C)Cc2cccc(C(=O)NC3CCN(Cc4ccccc4)CC3)c2O1 | 73 | 0 | 0 | 0 | 0
CCc1ccc(S(=O)(=O)c2cn(C)c3cc(N4CCC(C)CC4)c(F)cc3c2=O)cc1 | - | 0 | - | 0 | -
O=C(Nc1ccccc1)C(=O)Nc1ccc2c(c1)N(C(=O)C1CC1)CCC2 | 35.2 | 0 | 0 | 0 | 0
Cn1c(C(=O)NCc2ccc(F)cc2)cc2c(=O)n(C)c3ccccc3c21 | - | 0 | - | - | -
CCC(=O)Nc1ccc2nc(SCCOc3ccc(C)cc3)sc2c1 | - | 0 | - | 0 | -
CCNc1nc(OC)nc(Oc2ccc(=O)n(-c3ccccc3)n2)n1 | 0 | 38 | 0 | 0 | 0
Cc1c(C(=O)NCc2ccc(F)cc2)sc(=O)n1Cc1ccccc1F | - | - | 0 | - | 0
SMILES | D2 antagonist | D2 PAM-1 | D2 ag-1 | D2 ag-2 | D2 PAM-2
Cc1ccc(C(=O)Nc2nnc(S(=O)(=O)N3CCc4ccccc43)s2)cc1 | - | 0 | - | 0 | -
Cc1cccc(C)c1NC(=O)CN1C(=O)S/C(=C\c2cccn2C)C1=O | 30 | 0 | 0 | 0 | 0
CC1=Nn2c(nc3sc4c(c3c2=O)CCCC4)SC1 | 55 | 0 | 0 | 0 | 0
Cn1c(=O)c2[nH]c(-c3ccccc3)c(O)c2n(C)c1=O | 0 | 0 | ? | 0 | 108
COc1ccc(CNC(=O)COC(=O)c2c(NC(C)=O)sc(C)c2C)cc1OC | - | - | 0 | - | 0
CC(=O)NC1=NN(C(C)=O)C(C)(CS(=O)(=O)c2ccc3ccccc3c2)S1 (centres undefined) | 39.1 | 0 | 0 | 0 | 0
COc1ccc(C(=O)NCc2cnn(C)c2)cc1OC1CCN(C(C)C)CC1 | 0 | 0 | 0 | 0 | 0
CCN(C(=O)Cn1nnc2sc3c(c2c1=O)CCC(C(C)(C)C)C3)c1cccc(C)c1 (centres undefined) | - | 0 | - | 0 | -
FC(F)Sc1ccc(NC(=S)NCC2CCCCC2)cc1 | 32 | 0 | 0 | 0 | 0
CCCN1CCc2c(sc(NC(=O)c3ccc(S(=O)(=O)N(C)c4ccccc4)cc3)c2C(N)=O)C1 | 0 | 0 | 0 | 77.6 | 0
CCc1ccc(N(C(=O)CCC(=O)Nc2cc(C)on2)C(C(=O)NC2CCCC2)c2ccco2)cc1 (centres undefined) | 33.5 | 0 | 0 | 0 | 0
